Unmarked numbers belong to inactive results. Active and inactive are the calls of the source.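 Rule for the calls: active = inhibition of at least 75% in the gel-based probe competition assay; inactive = inhibition below 75%.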

For this experiment, the target named is Platelet-activating factor acetylhydrolase (Mus musculus) (UniProt Q60963). Briefly: mouse pPAFAH inhibitors, late-stage follow-up, orthogonal assay, biochemical, gel-based competitive ABPP, fluorescence (AID 588474). The conditions noted are these: recombinant mouse pPAFAH, FP-Rh fluorescence, at 5 µM, hits give high values.
Chain of Platelet-activating factor acetylhydrolase (Mus musculus) (Q60963 whole entry, looked up): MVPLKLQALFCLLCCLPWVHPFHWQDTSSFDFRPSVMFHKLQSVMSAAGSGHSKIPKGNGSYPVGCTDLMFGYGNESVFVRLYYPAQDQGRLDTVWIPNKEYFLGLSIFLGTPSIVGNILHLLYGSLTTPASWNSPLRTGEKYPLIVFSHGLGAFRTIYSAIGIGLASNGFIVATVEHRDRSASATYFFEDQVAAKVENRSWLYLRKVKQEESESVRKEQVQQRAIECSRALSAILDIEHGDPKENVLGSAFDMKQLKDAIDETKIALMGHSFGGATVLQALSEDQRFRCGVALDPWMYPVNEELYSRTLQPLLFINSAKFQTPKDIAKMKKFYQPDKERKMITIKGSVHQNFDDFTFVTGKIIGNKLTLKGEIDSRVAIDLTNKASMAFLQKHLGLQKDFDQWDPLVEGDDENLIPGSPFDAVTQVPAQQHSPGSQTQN
Regarding `O=C(Oc1ccc(Oc2ccccc2)cc1)N1CCC(O)CC1`, the inhibition was 82% (active). The same measure for `O=C(Oc1nsnc1N1CCCCC1)N1CCOCC1`: 55%. For the compound `O=C(N/C=C/c1ccco1)OCc1ccccc1`, the inhibition is -3%. The same measure for `CCn1c(NC(=O)c2cccc(Cn3cc(Cl)cn3)c2)nc2ccccc21`: 0%; for `Cc1cccc(NS(=O)(=O)c2ccc3[nH]c(=O)oc3c2)c1C`: 17%. With `CCCNC(=O)c1ccc(N2CC3CC(C2)c2cccc(=O)n2C3)c(NC(=O)Nc2ccc(CC)cc2)c1` (stereo unspecified) the figure was 18%; with `Cc1cc(/C=C(\C#N)C(=O)NCC2CCCO2)c(C)n1-c1ccc(Cl)cc1` (stereo unspecified), 9%; with `CCOCCCNC(=O)c1ccc(N2CC3CC(C2)c2cccc(=O)n2C3)c(NC(=O)Nc2cccc(OC)c2)c1` (stereo unspecified), 21%. Take `O=C(Oc1ccc(-c2ccccc2)cc1)N1CCOCC1`: the inhibition is 98% (active). Turning to `CCOC(=O)N1CCN(C(=O)c2cccc(S(=O)(=O)Nc3ccc(Br)cc3)c2)CC1`, the inhibition was 7%.

`Cn1c(=O)oc2cc(S(=O)(=O)Nc3ccc(F)cc3)ccc21`: the inhibition was 24%. With `Cc1cc(C(=O)CSc2nc(N)cc(=O)[nH]2)c(C)n1CCc1ccc(Cl)cc1`, the inhibition was 6%. The same measure for `O=C(Oc1ccc(-c2ccccc2)cc1)N1CCCCC1`: 79% (active); for `CCOC(=O)N1CCC(NC(=O)CC2C(=O)NCCN2Cc2ccccc2F)CC1` (stereo unspecified): 10%; for `O=C(Oc1nsnc1N1CCOCC1)N1CCOCC1`: 84% (active). With `O=C(CCCSc1ccc(Cl)cc1)Nc1cc(S(=O)(=O)N2CCOCC2)ccc1O`, the inhibition was 75% (active).

Broadly, the inhibition is the drop in the measured response relative to a control, in per cent.

The values above are taken from PubChem BioAssay AID588474 (The Scripps Research Institute Molecular Screening Center, 2011).
